Experimental data: PMC4336329 (PLoS ONE, 2015)
Hit rate of the full screen: of about 310,000 compounds, about 14,000 (4.5%) showed an effect of 50% or more. Effects have a minus sign here. For the sample, strong results were picked, then their nearest neighbours and some compounds at random.

Target: human ether-à-go-go-related gene (hERG) potassium channel (human, UniProt Q12809)
Assay: primary screen, population patch clamp on CHO cells stably expressing hERG; higher = less effect of the substance
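Note: peak tail current of the secondary pulse compared with the same well before compound.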

Chain of human ether-à-go-go-related gene (hERG) potassium channel (Q12809 whole entry, looked up): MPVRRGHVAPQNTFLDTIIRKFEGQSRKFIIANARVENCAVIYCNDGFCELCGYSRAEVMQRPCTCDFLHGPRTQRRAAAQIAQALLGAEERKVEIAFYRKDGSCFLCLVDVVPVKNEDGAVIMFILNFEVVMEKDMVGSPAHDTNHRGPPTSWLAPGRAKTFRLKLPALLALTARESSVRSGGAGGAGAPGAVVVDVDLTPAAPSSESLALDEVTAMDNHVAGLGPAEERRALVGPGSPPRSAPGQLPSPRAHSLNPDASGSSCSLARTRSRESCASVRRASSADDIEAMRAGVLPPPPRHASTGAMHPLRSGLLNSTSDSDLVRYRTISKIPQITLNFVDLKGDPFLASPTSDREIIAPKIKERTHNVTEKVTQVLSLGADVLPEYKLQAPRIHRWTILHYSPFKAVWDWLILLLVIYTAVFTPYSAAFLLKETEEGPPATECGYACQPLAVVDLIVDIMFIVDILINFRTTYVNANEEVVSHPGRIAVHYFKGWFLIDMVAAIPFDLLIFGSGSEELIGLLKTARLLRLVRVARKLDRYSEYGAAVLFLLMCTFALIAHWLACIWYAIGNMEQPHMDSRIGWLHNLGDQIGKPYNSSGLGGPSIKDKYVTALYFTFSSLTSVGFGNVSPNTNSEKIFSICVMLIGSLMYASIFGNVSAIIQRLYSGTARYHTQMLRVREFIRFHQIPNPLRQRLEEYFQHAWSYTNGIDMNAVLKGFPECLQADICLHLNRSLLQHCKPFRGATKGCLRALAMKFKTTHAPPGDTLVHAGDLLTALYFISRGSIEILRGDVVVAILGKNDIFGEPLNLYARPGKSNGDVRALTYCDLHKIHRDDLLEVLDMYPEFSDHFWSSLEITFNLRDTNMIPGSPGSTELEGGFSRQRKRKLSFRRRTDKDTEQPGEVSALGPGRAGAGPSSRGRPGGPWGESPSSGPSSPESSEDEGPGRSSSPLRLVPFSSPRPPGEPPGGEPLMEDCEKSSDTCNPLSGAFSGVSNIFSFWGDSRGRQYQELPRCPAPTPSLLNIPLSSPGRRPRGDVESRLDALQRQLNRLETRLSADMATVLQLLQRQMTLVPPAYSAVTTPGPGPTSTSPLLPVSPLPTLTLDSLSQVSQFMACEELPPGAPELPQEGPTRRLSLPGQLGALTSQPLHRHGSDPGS

SMILES | hERG current change (%, negative = inhibition) at 10uM [%]
O=C(CCNC(=O)c1ccc([N+](=O)[O-])cc1)Nc1ccccc1N1CCOCC1 | -64.3
CC(C)=C(NC(=O)c1ccco1)C(=O)NCCc1nc2ccccc2[nH]1 | 1.12
CCN(C(=O)CN1C(=O)NC(c2ccccc2)(c2ccc(C)c(C)c2)C1=O)C1CCCCC1 (stereo not shown) | -33.3
Cn1c(SCC(=O)NC(=O)c2cccc([N+](=O)[O-])c2)nnc1-c1ccc(F)cc1 | -23.3
CCOC(=O)Nc1ccc(C)cc1NC(=O)OCC | 11.7
CC(=Nc1ccc2c(c1)CCC2)c1c(O)n(C)c(=O)n(C)c1=O | -3.93
COc1cc2c(cc1OC)[C@H](C)N(C(=O)NCc1ccccc1)CC2 | 5.78
CCCc1ccc2oc(C(=O)N3CCC(COC)C3)c(C)c2c1 (stereo not shown) | -38.4
COc1ccc(C(=O)N2CCN(CCNC(=O)C(=O)Nc3ccc(F)cc3)CC2)cc1 | -69.6
CCCN1C(=O)c2cc(C(=O)NC3CCCC3)ccc2C1O (stereo not shown) | -2.01
COc1ccc(C(=O)N2CCCC(CNC(=O)c3ccc(F)cc3)C2)cc1OC (stereo not shown) | 3.14
CCOc1ccc(C(=O)c2cnc3ccccc3c2N2CCN(CC)CC2)cc1 | -65.5
O=C(C1CCCN(S(=O)(=O)c2cccc3cccnc23)C1)N1CCN(c2ccccc2F)CC1 (stereo not shown) | -75.5
Cc1cc(O)c(N)c(C)c1Cl.Cl | -4.7
COc1ccc(-c2nnc(SCC#CCO)o2)cc1OC | 4.93
CC(Oc1ccc(C#N)cc1)C(=O)c1ccc(F)c(F)c1 (stereo not shown) | -51.6
COc1ccc(CN(C)C(=O)c2cc(S(=O)(=O)N3CCOCC3)ccc2N2CCCC2)cc1 | -35.2
O=C1CC(N2CCN(c3ccccc3)CC2)C(=O)N1c1cccc(Br)c1 (stereo not shown) | -1.92
CN(C)c1ccc(C2CC(=O)NC3=C2C(=O)CC(C)(C)C3)cc1 (stereo not shown) | 1.9
CC(Nc1nc(N2CCCCC2)nc2ccccc12)c1ccccc1 (stereo not shown) | -63.6
Cc1nnc(NC(=O)CN2CCN(Cc3ccc(F)cc3Cl)CC2)s1 | 8.45
COc1ccc(Cl)cc1NS(=O)(=O)N1CCOCC1 | 6.86

SMILES | hERG current change (%, negative = inhibition) at 10uM [%]
O=C(COC(=O)Cc1ccsc1)NCc1ccc(Cl)cc1 | 10.6
COc1ccccc1COn1c(=O)c(-c2ccco2)[n+]([O-])c2ccccc21 | 5.96
CSCc1ccc(C(=O)N2CCC(CCC(=O)N(C)Cc3ccccc3)CC2)o1 | -50.7
Cc1ccc(C(CNS(=O)(=O)c2ccc(Br)cc2)N2CCN(C)CC2)cc1 (stereo not shown) | -72.4
CCN(Cc1nc2ccccc2c(=O)[nH]1)Cc1cc(=O)oc2cc(C)c(C)cc12 | -41.4
Cc1cc(-c2ccccc2)cc(-c2ccccc2)[n+]1C.[Cl-] | -13.6
O=C1CCC/C(=N/NC(=O)c2sc3ccccc3c2Cl)C1 | 5.82
CNCCC(Oc1ccccc1OC)c1ccccc1.Cl (stereo not shown) | -53.5
COc1cccc(NC(=O)CN(C)C(=O)CCCNC(=O)c2ccc(Cl)cc2)c1 | -46.5
CNC(=O)COc1coc(CN2CCN(c3ccc(OC)cc3)CC2)cc1=O | 1.11
CC1=C(C(=O)OC(C)C)C(c2ccc(F)cc2)NC(=O)N1 (stereo not shown) | -5.4
Cc1ccc(N2C(=O)C3CC(c4ccccc4)=C4C5C=CC(C6C(=O)N(c7ccc(C)cc7)C(=O)C56)C4C3C2=O)cc1 (stereo not shown) | -73.6
COc1ccc(CCN2CCCC(CN(C)C(=O)c3ccoc3C)C2)cc1 (stereo not shown) | 13.4
CC12CCC(C(=O)NCCN3CCCCC3)(CC1=O)C2(C)C (stereo not shown) | -2.12
C[C@@H]1CC=C[C@H]2[C@H]1C(=O)N(Cc1ccccc1)[C@H]2c1ccoc1 | 3.54
CC(C)(C)c1ccc(OCC(=O)N2CCN(c3ccccn3)CC2)cc1 | -51.7
Cc1cccc(N2C(S)=C(C#N)C(=O)NC2c2cccs2)c1 (stereo not shown) | 13
Cc1ccc(NC(=O)COC(=O)CCc2ccc(S(=O)(=O)N3CCOCC3)cc2)cc1F | -11
COc1ccccc1NC(=S)N(c1ccccc1)C(C)C | 6.18
Cc1ccc(S(=O)(=O)NCC(=O)N(CC(=O)NCc2ccco2)Cc2ccco2)cc1 | -23.5
COc1ccc(CN2CCN(c3ccccc3OC)CC2)c(OC)c1.O=C(O)C(=O)O | -64.2
CCOc1cc(CNCC2CCCN2CC)cc(Cl)c1OC.Cl (stereo not shown) | -18

SMILES | hERG current change (%, negative = inhibition) at 10uM [%]
Cc1ccc2cc(CN(CC3CCCO3)C(=O)NC3CCCCC3)c(=O)[nH]c2c1C (stereo not shown) | -55.4
Fc1cccc(F)c1CN1CCN(c2ncccn2)CC1 | 15.5
CCN(CC)Cc1cc2ccccc2c2c1COC2 | -44.1
Cc1occc1C(=O)Nc1ccc(Br)cc1F | 2.03
COc1ccccc1/C=N/NC(=O)c1ccc2c(c1)OCO2 | 7.71
O=C(O)c1cc(-c2ccccc2)nn1CC1CC(c2cccnc2)=NO1 (stereo not shown) | 6.86
CSc1nc2nc(-c3ccc(F)cc3)c(CCN3CCN(C)CC3)cn2n1 | -2.66
CC(=C1C(=O)c2ccccc2C1=O)N1CCN(Cc2ccccc2)CC1 | -26.6
COc1cc(C(=O)N(C)CCOc2ccccc2)ccc1OCC(=O)Nc1cccc(C(F)(F)F)c1 | -14.2
CC(=O)Nc1ncc(Cc2cc(Cl)ccc2Cl)s1 | -1.4
CC1(C)SC(=S)N(/N=C/c2ccc(O)cc2)C1N(O)C(=O)Nc1ccc([N+](=O)[O-])cc1 (stereo not shown) | -10.2
COc1ccc(C2=NN(CCC(=O)NCc3ccc4c(c3)OCO4)C(=O)CC2)cc1 | -18.8
COc1cc(CN2CCN(c3ccccc3F)CC2)c([N+](=O)[O-])cc1OC | -27.4
COc1ccc(C(CCN2CCCC2)c2c(O)cc(OC)cc2OC)cc1 (stereo not shown) | -61.2
O=c1oc2ccc(Cl)cc2cc1-c1ccccc1 | 22.4
O=C(O)c1ccc(N=Cc2c(O)[nH]c(=O)[nH]c2=O)cc1 | 8.59
COc1ccc(CN2CCCCCC2)cc1 | -10.9
CCOC(=O)C1CCCN(C(=O)c2cn(CC(C)C)c(=O)c3cc(OC)c(OC)cc23)C1 (stereo not shown) | 5.47
CN(C)S(=O)(=O)N1CCC(Oc2ccc(C(=O)NCCc3cscn3)cc2)CC1 | 0.0832
CCN(c1ccccc1)S(=O)(=O)c1ccc(Cl)c(NC(=O)CN(C)C2CCN(C)CC2)c1 | -38.8
Cc1ccsc1C(=O)OCC(=O)NC1CCCC1 | 13
c1ccc(CN2CCC(Nc3nc(-c4cccnc4)nc4ccccc34)CC2)cc1 | -80.5

SMILES | hERG current change (%, negative = inhibition) at 10uM [%]
CCOCCn1c(N2CCCC2)nc2c1c(=O)[nH]c(=O)n2C | 15.1
O=c1cc(-c2ccccc2)nc(N2CCCCC2)[nH]1 | -13.7
Cc1ccc(S(=O)(=O)NCC(=O)N(CC(=O)NCc2ccco2)Cc2ccccc2)cc1 | -10.2
COc1ccc(N(C2=NCCCS2)S(=O)(=O)c2ccc(C(C)(C)C)cc2)cc1 | 0.221
N#Cc1ccccc1OCC(=O)Nc1c(C(=O)C2CC2)oc2ccccc12 | 2.52
CCOc1ccc(Cn2ccnc2CCl)cc1[N+](=O)[O-] | -33.2
O=C(NCc1ccccc1)c1cccc(S(=O)(=O)N2CCOCC2)c1 | 0.662
O=C(/C=C/c1ccccc1Cl)N1CCN(c2ncccn2)CC1 | -32.4
CS(=O)(=O)c1ccccc1-c1nc(-c2cc(C(F)(F)F)cc(C(F)(F)F)c2)no1 | 4.06
CCN1CCN(c2cc(C)c3cc(NC(=S)N4CCCC4)ccc3n2)CC1 | -15.9
Cc1ccc(C(=O)c2oc3ccc(Cl)cc3c2NC(=O)CN2CCN(C)CC2)cc1 | -74.3
CCOC(=O)C1(Cc2ccccc2)CCN(Cc2csc(C(C)=O)c2)CC1 | -24.2
CCOC(=O)c1ccc(NC(=S)NCc2ccco2)cc1 | -11.1
O=C1N/C(=N/c2ccccn2)SC1Cc1ccccc1 (stereo not shown) | -13.7
Cc1nn(-c2cccc(Cl)c2)c2nc(-c3ccco3)cc(C(=O)O)c12 | 19
CCOC(=O)c1cc2c(ccn2C)n1CC(=O)N1CCC(Cc2ccccc2)CC1 | -24.1
Nc1cc(Cl)cc(C(=O)O)c1Cl | 15.9
O=C1CN(C(=O)CSc2nc(-c3ccc(Cl)cc3)cs2)c2ccccc2N1 | 13.9
Cl.OCCNCCNCc1ccccc1OCc1ccccc1 | 8.83
O=C(/C=C/c1cccc([N+](=O)[O-])c1)N1CCN(c2ccc(F)cc2)CC1 | -56.7
C/C(=N\NC(=O)c1nc2ccccn2c1C)c1ccco1 | -1.34
COc1cccc(N2CCN(C(=O)c3cc4c(OC)c(OC)c(OC)cc4[nH]3)CC2)c1 | 9.11
